Data on 10 compounds can be found in publication PMC5540273 (PLoS ONE, 2017).

“And” between values parts separate entries of the source, which are not always exact repeats. Identical values can stand only once. Like-named read-outs stand apart in the source and are kept apart here.

For test [1], the system named is T1, MEK2.
T1 construct: gene MAP2K2
To be noted: concentration: 1 μM, replicates: in singlicate; n = 1.

The test system of test [2] is T2, MEK3.
T2 construct: gene MAP2K3
Particulars: concentration: 1 μM, replicates: in singlicate; n = 1.

For test [3], the system named is T3, MEK4.
T3 construct: gene MAP2K4
To be noted: n = 1.

For test [4], the system named is T4, MEK5.
T4 construct: gene MAP2K5
To be noted: n = 1.

Test [5] relates to T5, MEK6.
T5 construct: gene MAP2K6
Particulars: concentration: 1 μM, replicates: in singlicate; n = 1.

For test [6], the system named is MELK. Particulars: n = 1.
Test [7] has as its system MERTK. To be noted: n = 1.
The subject of test [8] is MET. Particulars: concentration: 1 μM, replicates: in singlicate; n = 1.
Test [9] deals with T6, MINK.
T6 construct: gene MINK1
To be noted: concentration: 1 μM, replicates: in singlicate; n = 1.

The test system of test [10] is MKK7. To be noted: concentration: 1 μM, replicates: in singlicate; n = 1.
Test [11] concerns MKNK1. Particulars: concentration: 1 μM, replicates: in singlicate; n = 1.
Test [12] deals with MKNK2. To be noted: n = 1.
Test [13] has as its system T7, MLCK.
T7 construct: gene MYLK3
To be noted: n = 1.

Test [14] relates to T8, MLK1.
T8 construct: gene MAP3K9
Particulars: concentration: 1 μM, replicates: in singlicate; n = 1.

The subject of test [15] is MLK2. To be noted: concentration: 1 μM, replicates: in singlicate; n = 1.
For test [16], the system named is MLK3. Particulars: n = 1.
The test system of test [17] is MRCKA. Particulars: n = 1.
The test system of test [18] is T9, MRCKB.
T9 construct: gene CDC42BPB
Particulars: n = 1.

The test system of test [19] is MST1R. Particulars: n = 1.
For test [20], the system named is T10, MST1.
T10 construct: gene STK4
To be noted: n = 1.

Setting [21] is: concentration: 1 μM, replicates: in singlicate.
Setting [22] is: concentration: 1 μM,replicates: in singlicate, 1 µM.
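Further: KINOMEscan kinase panel screen.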

As to `CS(=O)(=O)c1ccc(-c2nc3n(c2-c2ccncc2)CCC3)cc1` [SKF-105942], the “%Inh” value is given as 0% in [1]; 0% in test [2]; 8% in test [3] (setting [21]); 15% in test [4] (setting [21]); 0% in test [5]; 0% in [6] (setting [21]). Further, the “%Inh” value in [7] (setting [21]) is 24%; in [8] it was 0%; in [9] it was 1%; in test [10], 0%; in [11], 9%; in test [12] (setting [21]), 6%. Besides, the “%Inh” value was determined as 0% in test [13] (setting [21]); 0% in [14]; 0% in test [15]; 1% in test [16] (setting [21]); 14% in test [17] (setting [21]); 2% in test [18] (setting [21]). The “%Inh” value in test [19] (setting [21]) is given as 19%; in test [20] (setting [21]), 0%.

In the case of `Cl.c1ccc(-c2n[nH]cc2-c2ccnc(-c3ccc(CN4CCOCC4)cc3)c2)nc1` [GW776245], the “%Inh” value is 49% in test [1]; 0% in [2]; 27% in [3] (setting [21]); 5% in test [4] (setting [21]); 0% in test [5]; 5% in test [6] (setting [21]). In addition, the “%Inh” value in test [7] (setting [21]) was 8%; in [8] it was 16%; in test [9] it was 8%; in test [10], 0%; in [11], 1%; in [12] (setting [21]), 0%. The “%Inh” value was 0% in [13] (setting [21]); 13% in test [14]; 25% in test [15]; 10% in test [16] (setting [21]); 29% in [17] (setting [21]); 0% in test [18] (setting [21]). For the same compound, the “%Inh” value in test [19] (setting [21]) stood at 0%; in [20] (setting [21]), 21%.

With `COc1cc2nccc(Nc3ccc(NC(=O)c4ccc(C)cc4)c(O)c3)c2cc1OC.Cl` [GW440132], the “%Inh” value in [1] worked out at 0%; in test [2], 0%; in [3] (setting [21]), 19%; in test [4] (setting [21]), 99.9%; in [5] it was 0%; in [6] (setting [21]), 0%. In addition, the “%Inh” value in test [7] (setting [21]) is recorded as 5%; in test [8], 0%; in [9], 0%; in test [10] it was 0%; in test [11] it was 0%; in [12] (setting [21]) it was 5%. Besides, the “%Inh” value in test [13] (setting [21]) came to 0%; in test [14], 0%; in [15] it was 0%; in test [16] (setting [21]), 33%; in test [17] (setting [21]), 13%; in [18] (setting [21]), 8%. Also, the “%Inh” value was 0% in test [19] (setting [21]) and 1% in test [20] (setting [21]).

With `Cn1ccc2ncnc(Oc3cccc(C(=O)Nc4ccccc4)c3)c21`, the “%Inh” value is 23% in [1]; 19% in [2]; 30% in [3] (setting [21]); 14% in test [4] (setting [21]); 0% in [5]; 9% in test [6] (setting [21]). In addition, the “%Inh” value in test [7] (setting [21]) stood at 0%; in test [8], 8%; in test [9] it was 12%; in test [10] it was 21%; in [11] it was 12%; in [12] (setting [21]), 11%. The “%Inh” value was determined as 13% in [13] (setting [21]); 0% in test [14]; 6% in [15]; 12% in [16] (setting [21]); 1% in [17] (setting [21]); 15% in [18] (setting [21]). The “%Inh” value in test [19] (setting [21]) worked out at 11%; in test [20] (setting [21]), 0%.

For the compound `CC(C)(C)c1ccc(C(=O)Nc2cn3cc(Cl)ccc3n2)cc1`, the “%Inh” value in test [1] is given as 24%; in test [2], 0%; in test [3] (setting [21]), 33%; in test [4] (setting [21]), 38%; in [5], 0%; in test [6] (setting [21]), 1%. Besides, the “%Inh” value in [7] (setting [21]) is 0%; in test [8], 0%; in test [9] it was 9%; in [10], 0%; in test [11], 0%; in [12] (setting [21]), 0%. Also, the “%Inh” value in test [13] (setting [21]) is listed as 54%; in test [14], 0%; in [15], 8%; in [16] (setting [21]) it was 0%; in [17] (setting [21]), 0%; in [18] (setting [21]), 0%. Besides, the “%Inh” value was found to be 5% in test [19] (setting [21]) and 0% in test [20] (setting [21]).

`Cc1cc(N2Cc3ccccc3C2)nc(Nc2ccc(S(=O)(=O)N3CCOCC3)cc2)n1.Cl` [GSK1669917]: the “%Inh” value in test [1] is reported as 0%; in [2] it was 0%; in [3] (setting [21]) it was 0%; in test [4] (setting [21]), 9%; in [5] it was 0%; in test [6] (setting [21]), 0%. Also, the “%Inh” value in [7] (setting [21]) came out at 9%; in [8] it was 0%; in test [9] it was 20%; in test [10], 0%; in [11] it was 0%; in test [12] (setting [21]) it was 0%. For the same compound, the “%Inh” value is listed as 0% in test [13] (setting [21]); 0% in test [14]; 0% in [15]; 15% in test [16] (setting [21]); 1% in test [17] (setting [21]); 0% in test [18] (setting [21]). Also, the “%Inh” value in test [19] (setting [21]) and in [20] (setting [21]) was 0% throughout.

Consider `CCCc1ccc(S(=O)(=O)NC2CCN(c3ccnc(Nc4ccc(F)cc4)n3)C2)cc1` (centres unmarked) [GSK1379715], for which the “%Inh” value in test [1] worked out at 0%; in [2], 0%; in test [3] (setting [21]), 28%; in test [4] (setting [21]) it was 0%; in test [5] it was 100%; in [6] (setting [21]) it was 0%. Moreover, the “%Inh” value in [7] (setting [21]) is on record as 0%; in test [8] it was 0%; in test [9], 0%; in [10], 0%; in [11], 0%; in [12] (setting [21]), 8%. In addition, the “%Inh” value worked out at 0% in test [13] (setting [21]); 0% in test [14]; 0% in test [15]; 0% in [16] (setting [21]); 12% in test [17] (setting [21]); 0% in test [18] (setting [21]). The “%Inh” value in [19] (setting [21]) is reported as 7%; in test [20] (setting [21]), 0%.

On to `Cc1nnc(-c2ccc3occ(-c4ccc(S(C)=O)cc4)c3c2)[nH]1` (centres unmarked), for which the “%Inh” value came to 1% in test [1]; 19% in [2]; 37% in test [3] (setting [21]); 42% in [4] (setting [21]); 0% in [5]; 0% in test [6] (setting [21]). Further, the “%Inh” value worked out at 13% in test [7] (setting [21]); 5% in test [8]; 17% in test [9]; 18% in test [10]; 9% in test [11]; 49% in test [12] (setting [21]). Besides, the “%Inh” value in test [13] (setting [21]) was 8%; in test [14], 6%; in [15] it was 3%; in [16] (setting [21]) it was 4%; in [17] (setting [21]), 1%; in test [18] (setting [21]) it was 0%. Also, the “%Inh” value in [19] (setting [21]) and in [20] (setting [21]) was 0% in each case.

On to `CSc1nn2c(=O)cc(N3CCOCC3)nc2n1Cc1cccc(C(F)(F)F)c1C` [GSK2363608], for which the “%Inh” value was 0% in [1]; 0% in test [2]; 17% and 30% in test [3] (setting [22]); 12% and 0% in test [4] (setting [22]); 0% in test [5]; 6% and 0% in test [6] (setting [22]). The “%Inh” value is 0% and 18% in test [7] (setting [22]); 0% in test [8]; 0% in [9]; 0% in test [10]; 0% in test [11]; 11% and 6% in [12] (setting [22]). Also, the “%Inh” value in test [13] (setting [22]) is 0% and 11%; in test [14], 0%; in test [15], 0%; in [16] (setting [22]), 17% and 0%; in test [17] (setting [22]) it was 23% and 17%; in [18] (setting [22]), 0% and 5%. Further, the “%Inh” value is 35% and 48% in [19] (setting [22]); 11% and 0% in test [20] (setting [22]).

`Nc1ncnc2[nH]c(-c3ccccc3)nc12` [AH5015]: the “%Inh” value in [1] was found to be 0%; in [2], 1%; in test [3] (setting [21]), 13%; in [4] (setting [21]) it was 50%; in test [5] it was 0%; in test [6] (setting [21]), 0%. Moreover, the “%Inh” value was found to be 0% in [7] (setting [21]); 0% in test [8]; 4% in [9]; 0% in test [10]; 0% in test [11]; 39% in test [12] (setting [21]). Besides, the “%Inh” value turned out to be 0% in test [13] (setting [21]); 11% in test [14]; 5% in test [15]; 4% in test [16] (setting [21]); 0% in [17] (setting [21]); 0% in [18] (setting [21]). In addition, the “%Inh” value in test [19] (setting [21]) was determined as 3%; in test [20] (setting [21]), 100%.
